The panel holds about 83,000 compounds, 20% with a hit somewhere; the sample as a whole holds those more often.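 Single-concentration screen, 48 h exposure, 96-well plates. Endpoint: percent growth. Below 10 = active.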 A number with no mark means an inactive call. Active and inactive are the calls of the source.

Among the test systems are NCI-H23 lung; NCI-H226 lung; NCI-H322M lung; HOP-62 NSCLC; NCI-H460 lung; HOP-92 NSCLC; NCI-H522 lung; A549/ATCC NSCLC; 786-0 renal; COLO 205 colon.
What all share (assay): NCI-60 one-dose screen, 48 h (100 = growth as untreated, 0 = no growth, -100 = all killed)
What all share (settings): 10 µM unless noted

As to `CC(Sc1nc2ccccc2c(=O)n1CCc1ccc(S(N)(=O)=O)cc1)C(=O)Nc1ccc(Cl)cc1` (stereo not given), the growth was 79.5% in the test on NCI-H23 lung; 76.6% in the test on NCI-H226 lung; 73.4% in the test on NCI-H322M lung; 84.4% in the test with HOP-62 NSCLC; 94.7% with NCI-H460 lung; 107% with HOP-92 NSCLC. The growth with NCI-H522 lung is 56.3%; with A549/ATCC NSCLC, 69.6%; in the test on 786-0 renal, 80.2%; with COLO 205 colon, 106%.
Consider `COc1cc2c(-c3cc4c(cc3CNCCc3ccc5c(c3)OCO5)OCO4)cccc2c(OC)c1O`, for which the growth with NCI-H23 lung is 80.5%; with NCI-H226 lung, 92.2%; in the test on NCI-H322M lung it was 84.6%; in the test on HOP-62 NSCLC it was 70.9%; with NCI-H460 lung, 91.2%; with HOP-92 NSCLC, 66.4%. Also, the growth is 79.1% with NCI-H522 lung, 92.3% in the test with A549/ATCC NSCLC, 90.1% in the test on 786-0 renal and 117% in the test with COLO 205 colon.
With `CN(C)CCn1c2ccc(Br)cc2c2nc3ccccc3nc21`, the growth in the test on NCI-H23 lung is 36.1%; in the test on NCI-H226 lung, 41.9%; in the test with NCI-H322M lung, 35.2%; in the test with HOP-62 NSCLC it was 25.1%; in the test on NCI-H460 lung, 12.6%; in the test on HOP-92 NSCLC, 49.6%. In addition, the growth in the test with NCI-H522 lung was 29.8%; with A549/ATCC NSCLC, 17.4%; in the test on 786-0 renal it was 33.7%; in the test on COLO 205 colon it was 9.69% (active).
Consider `CNC(=O)c1cccc(Cn2nc(C)c(NC(=O)c3ccc(COc4ccc(C(F)(F)F)cc4C)cc3)c2C)c1`, for which the growth in the test with NCI-H23 lung is 47.3%; in the test with NCI-H226 lung, 44.6%; with NCI-H322M lung, 88%; with HOP-62 NSCLC it was 46.3%; in the test with NCI-H460 lung, 47.7%; with HOP-92 NSCLC, 80%. The growth was 33% in the test with NCI-H522 lung, 31.1% in the test with A549/ATCC NSCLC, 54.8% in the test on 786-0 renal and 42.7% in the test with COLO 205 colon.
For `O=c1c2c(c(=O)n1O)c1c3ccc[nH]c3nc1c1nc3[nH]cccc3c12`, the growth with NCI-H23 lung is 86.7%; with NCI-H226 lung, 87.1%; in the test with NCI-H322M lung, 91%; in the test on HOP-62 NSCLC, 83%; in the test with NCI-H460 lung, 93.1%; in the test with HOP-92 NSCLC, 80.1%. The growth in the test on NCI-H522 lung is 55%; in the test on A549/ATCC NSCLC, 79.4%; in the test with 786-0 renal, 87.5%; in the test with COLO 205 colon it was 94.9%.
`Cc1ccc(C(=O)/C(=C\c2ccc([N+](=O)[O-])cc2)S(=O)Cc2ccc(F)cc2)cc1` (stereo not given): the growth with NCI-H23 lung is 31.6%; with NCI-H226 lung it was 41.5%; with NCI-H322M lung, 72.6%; in the test on HOP-62 NSCLC it was 21.5%; with NCI-H460 lung, 15%; in the test on HOP-92 NSCLC it was 27.2%. Further, the growth was -12% (active) in the test on NCI-H522 lung, 73.2% with A549/ATCC NSCLC, -66.1% (active) with 786-0 renal and 2.86% (active) in the test with COLO 205 colon.
With `C=CC(=O)N[C@@H](/C=C/C(=O)OCC)Cc1ccc(-c2cc(Cl)cc(Cl)c2)cc1`, the growth in the test on NCI-H23 lung is 15.6%; with NCI-H226 lung it was 10.8%; in the test on NCI-H322M lung it was 58.9%; in the test on HOP-62 NSCLC, 36%; with NCI-H460 lung, 9.25% (active); in the test on HOP-92 NSCLC, 14.8%. The growth is 3.13% (active) in the test on NCI-H522 lung, 11.6% in the test with A549/ATCC NSCLC, 11.8% with 786-0 renal and 6.63% (active) in the test on COLO 205 colon.
Consider `C=C(C)[C@@H]1CC[C@]2(C(=O)N[C@@H](Cc3ccccc3)C(=O)OC)CC[C@]3(C)[C@H](CC[C@@H]4[C@@]5(C)CCC(=O)C(C)(C)[C@@H]5CC[C@]43C)[C@@H]12`, for which the growth in the test on NCI-H23 lung is 86.7%; in the test on NCI-H226 lung it was 94.6%; in the test with NCI-H322M lung, 93.4%; with HOP-62 NSCLC, 94%; in the test with NCI-H460 lung, 81.3%; with HOP-92 NSCLC it was 57.6%. In addition, the growth in the test with NCI-H522 lung is 79.7%; with A549/ATCC NSCLC it was 79%; in the test with 786-0 renal, 85.8%; in the test with COLO 205 colon it was 94.5%.
On to `COc1ccc(-c2cnc3c(-c4cccc5ncccc45)cnn3c2)cc1`, for which the growth in the test with NCI-H23 lung was 50%; in the test on NCI-H226 lung, 0.736% (active); in the test on NCI-H322M lung, 42.7%; with HOP-62 NSCLC, 4.66% (active); in the test with NCI-H460 lung, 33.9%; in the test with HOP-92 NSCLC, 24.9%. For the same molecule, the growth is 32.8% with NCI-H522 lung, 27.2% in the test with A549/ATCC NSCLC, 18.3% with 786-0 renal and 88.5% with COLO 205 colon.
As for `CC[C@]12C=CCN3CC[C@@]4(c5cc(NC(=O)CCC(=O)O[C@H]6CC[C@H]7[C@@H]8CCC9=CC(=O)CC[C@@H]9[C@H]8CC[C@]67C)c(OC)cc5N(C)[C@H]4[C@@](O)(C(=O)OC)[C@@H]1OC(C)=O)[C@@H]32`, the growth in the test with NCI-H23 lung is 90.7%; with NCI-H226 lung it was 86.5%; with NCI-H322M lung, 91.1%; in the test on HOP-62 NSCLC it was 89.3%; in the test with NCI-H460 lung it was 77.4%; in the test with HOP-92 NSCLC, 64.6%. Besides, the growth with NCI-H522 lung was 69.9%; in the test with A549/ATCC NSCLC it was 74.3%; in the test with 786-0 renal it was 86%; in the test with COLO 205 colon, 89.8%.
As for `O=[N+]([O-])CC(c1ccccc1F)c1c[nH]c2ccccc12` (stereo not given), the growth in the test with NCI-H23 lung is 82.5%; with NCI-H226 lung, 81.9%; in the test on NCI-H322M lung, 96%; with HOP-62 NSCLC, 69%; with NCI-H460 lung, 94.8%; in the test with HOP-92 NSCLC, 80.9%. Moreover, the growth in the test with NCI-H522 lung is 23.2%; in the test with A549/ATCC NSCLC, 70%; with 786-0 renal it was 87.7%; with COLO 205 colon, 80.4%.
With `COc1ccc(CNCCN2C(=O)c3ccc4c5c(ccc(c35)C2=O)C(=O)N(CCNCc2ccc(OC)c(OC)c2OC)C4=O)c(OC)c1OC`, the growth in the test on NCI-H23 lung is -42.8% (active); with NCI-H226 lung it was -13.7% (active); in the test on NCI-H322M lung it was -1.94% (active); in the test with HOP-62 NSCLC, 20%; in the test on NCI-H460 lung, -21.2% (active); in the test on HOP-92 NSCLC, 5.62% (active). The growth is -78% (active) in the test on NCI-H522 lung, -39.9% (active) in the test with A549/ATCC NSCLC, 8.05% (active) with 786-0 renal and -10.9% (active) in the test with COLO 205 colon.
As for `O=[N+]([O-])c1ccc(N=Nc2cc(S(=O)(=O)O)c3cccc(S(=O)(=O)O)c3c2O)cc1`, the growth in the test with NCI-H23 lung is 103%; in the test on NCI-H226 lung, 105%; in the test on NCI-H322M lung, 80.7%; in the test on HOP-62 NSCLC, 107%; in the test with NCI-H460 lung, 116%; in the test on HOP-92 NSCLC, 87.8%. Further, the growth is 110% in the test on NCI-H522 lung, 114% with A549/ATCC NSCLC, 114% in the test on 786-0 renal and 127% in the test on COLO 205 colon.

Source of the values: PubChem BioAssay (NCI).
